Assay results from PubChem BioAssay (NCATS).
Records with an inconclusive call do not appear. Activity calls are given as the source filed them. Calls come from the whole dose curve; as a rule, active = well fitted curve in the direction sought with a large enough effect; inconclusive = small, poorly fitted or top-dose-only effect, or another doubt; inactive = no such curve, though single readings can be large; an effect the other way counts as inactive or inconclusive.

What follows are compounds tested against Cellular tumor antigen p53 (Homo sapiens) (UniProt P04637) (assay: Primary qHTS for small molecule compounds that upregulate eGFP-tagged delta133p53alpha (in N-terminal) cells. (AID 2060322; note: nearly all actives have a fitted effect of over 75% in size; note: potency is the fitted concentration of half-maximal effect;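 for activation: 0% = DMSO vehicle and 100% = reference activator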)). Settings: NCI-H358 eGFP-delta133p53alpha fluorescence, 24 h; activation: stronger effect = higher value.
Cellular tumor antigen p53 (Homo sapiens), sequence (P04637 whole entry, looked up): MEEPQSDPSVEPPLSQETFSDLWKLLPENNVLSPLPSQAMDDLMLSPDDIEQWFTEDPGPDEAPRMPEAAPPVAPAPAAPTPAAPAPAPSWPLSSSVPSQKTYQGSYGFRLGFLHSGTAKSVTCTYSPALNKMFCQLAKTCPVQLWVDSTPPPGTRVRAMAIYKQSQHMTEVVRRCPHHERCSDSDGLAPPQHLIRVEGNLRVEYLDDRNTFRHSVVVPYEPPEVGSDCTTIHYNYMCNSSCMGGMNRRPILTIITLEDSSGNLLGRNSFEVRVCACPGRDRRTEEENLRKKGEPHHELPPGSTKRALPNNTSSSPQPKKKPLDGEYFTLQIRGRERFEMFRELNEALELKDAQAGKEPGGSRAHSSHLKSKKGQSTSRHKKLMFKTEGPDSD
Summary of the method: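 NCI-H358 cells pre-induced 24 h with 10 ng/ml doxycycline to express N-terminal eGFP-delta133p53alpha, then dosed 24 h at 37C without doxycycline; fixed, Hoechst-stained, GFP intensity by laser scanning cytometry, normalized to DMSO (0%) and 57.5 uM 5-azacytidine (100%).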

SMILES | activation | Potency
CC1CCC2C(C(=O)O)=CC3(O)CC(C)(C)CC123 (stereo unspecified) | -22.3% (inactive) | –
C=CCC1=C[C@]2(OC)[C@H](C)[C@@H](c3ccc(OC)c(OC)c3)O[C@]2(OC)CC1=O | -3.57% (inactive) | –
CC1(C)CC[C@]2(C(=O)O[C@@H]3O[C@H](CO)[C@@H](O)[C@H](O)[C@H]3O)CC[C@]3(C)C(=CCC4[C@@]5(C)C[C@@H](O)[C@H](O)C(C)(C)C5[C@H](O)C[C@]43C)[C@@H]2[C@@H]1O (stereo partly specified) | -11.5% (inactive) | –
C/C=C/C1=CC2=C(CO1)C(=O)[C@](C)(O)[C@H](OC(=O)c1c(O)cc(OC)c(O)c1C)C2 | 3.82% (inactive) | –
C[C@@H]1O[C@@H](O[C@H]2[C@H](O[C@H]3CC[C@@]4(C)C(CC[C@]5(C)C4CC=C4[C@@H]6CC(C)(C)CC[C@]6(C(=O)O[C@@H]6OC[C@H](O)[C@H](O)[C@H]6O[C@@H]6O[C@@H](C)[C@H](O[C@@H]7O[C@H](CO)[C@@H](O)[C@H](O)[C@H]7O)[C@H](O)[C@H]6O)[C@H](O)C[C@]45C)C3(C)C)O[C@H](CO)[C@@H](O[C@@H]3OC[C@@H](O)[C@H](O)[C@H]3O)[C@@H]2O)[C@H](O)[C@H](O)[C@H]1O (stereo partly specified) | -2.29% (inactive) | –
Nc1nc2c(cnn2CCCc2ccc(O)cc2)c2nc(-c3ccco3)nn12 | -11% (inactive) | –
CC1(C)CCC[C@@]2(C)[C@H]1[C@H](O)C=C1COC(=O)[C@@]12O | -4.58% (inactive) | –
C/C=C1/[C@H](O[C@@H]2O[C@H](CO)[C@@H](O)[C@H](O)[C@H]2O)OC=C(C(=O)OC)[C@H]1CC(=O)OCCc1ccc(OC(=O)C[C@@H]2C(C(=O)OC)=CO[C@@H](O[C@@H]3O[C@H](CO)[C@@H](O)[C@H](O)[C@H]3O)/C2=C/C)cc1 | -7.14% (inactive) | –
CC/C=C\C(O)C(O)C1=C(C)C(=O)C2(O1)C(=O)NC(OC)(C(=O)c1ccccc1)C2O (stereo unspecified) | 0.763% (inactive) | –
C=C1CC[C@@H]2[C@](C)(CO[C@@H]3O[C@H](CO)[C@@H](O)[C@H](O)[C@H]3O)CCC[C@@]2(C)[C@@H]1CCC1=CCOC1=O | 10.7% (inactive) | –
O=C(/C=C/c1ccc(O)c(O)c1)O[C@H]1[C@@H]2C=CO[C@@H](O[C@@H]3O[C@H](CO)[C@@H](O)[C@H](O)[C@H]3O)[C@@H]2[C@@]2(CO)O[C@@H]12 | 22.3% (inactive) | –
CC(C)S(=O)(=O)N[C@H]1CCOC[C@@H]1c1ccc(-c2ccc(C#N)s2)cc1 | -15% (inactive) | –
COc1cc2c(cc1O)C1(OC)Cc3ccc4c(c3C1N(C)CC2)OCO4 (stereo unspecified) | 20.5% (inactive) | –
COc1ccc(C)c2sc(NC(=O)c3ccncc3)nc12 | -15.7% (inactive) | –
CC1(O)CCC2C(C(=O)O)=COC(OC3OC(CO)C(O)C(O)C3OC(=O)/C=C/c3ccc(O)cc3)C21 (stereo unspecified) | -16% (inactive) | –
OC[C@H]1O[C@@H](OCCc2ccccc2)[C@H](O[C@@H]2OC[C@](O)(CO)[C@H]2O)[C@@H](O)[C@@H]1O | -4.58% (inactive) | –
COc1cc(C2OCC3C(c4ccc(OC5OC(CO)C(O)C(O)C5O)c(OC)c4)OCC23)ccc1O (stereo unspecified) | -24.4% (inactive) | –
O=C(/C=C/c1ccc(O)cc1)O[C@H]1[C@@H]2C=CO[C@@H](O[C@@H]3O[C@H](CO)[C@@H](O)[C@H](O)[C@H]3O)[C@@H]2[C@@]2(CO)O[C@@H]12 | -7.63% (inactive) | –
O=C(OC[C@H]1O[C@H](O[C@]2(CO)O[C@H](CO)[C@@H](O)[C@@H]2O)[C@H](O)[C@@H](O)[C@@H]1O)c1ccccc1 | 0.763% (inactive) | –
C=C1C(=O)O[C@H]2CC(=C)[C@H]3CC[C@@](C)(O)[C@@H]3CC12 (stereo partly specified) | – | 15.1 µM (active)
COc1cc2ncnc(Nc3ccc(O)cc3)c2cc1OC | 4.46% (inactive) | –

Each compound was assayed against Aldehyde dehydrogenase, mitochondrial (Homo sapiens) (UniProt P05091) (assay: qHTS for Inhibitors of the Aldehyde Dehydrogenase Family (ALDH2) Primary screen (AID 2061308;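 note: plate controls were vehicle for no effect and reference inhibitor for full effect; nearly all actives have a fitted effect of over 55% in size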)). Settings: ALDH2 enzyme inhibition qHTS, 1536-well; series mostly up to 56 µM; activity change, negative = inhibition: at the top concentration.

SMILES | activity change, negative = inhibition
COC(=O)C1=COC(O[C@@H]2O[C@H](CO)[C@@H](O)[C@H](O)[C@H]2O)/C(=C\COC(=O)/C=C/c2ccccc2)C1CC(=O)OCCc1ccc(O)cc1 (stereo partly specified) | 0.454% [at 16.9 µM] (inactive)
O=C(OC[C@@]1(O)CO[C@@H](O[C@H]2[C@H](Oc3ccc(O)cc3)O[C@H](CO)[C@@H](O)[C@@H]2O)[C@@H]1O)c1ccc(O)cc1 | -5.35% [at 28 µM] (inactive)
COc1cc([C@@H]2Oc3c(OC)cc(CCCO)cc3[C@@H]2CO[C@@H]2O[C@H](CO)[C@@H](O)[C@H](O)[C@H]2O)ccc1O | -2.7% [at 28 µM] (inactive)
C[C@@H]1O[C@@H](O[C@H]2[C@H](OC(C#N)c3ccc(O)cc3)O[C@H](CO)[C@@H](O)[C@@H]2O)[C@H](O)[C@H](O)[C@H]1O (stereo partly specified) | 1.44% [at 28 µM] (inactive)
COc1c(C)c(C(=O)c2ccc(N)c(C(=O)O)c2)n2ccccc12 | -18.8% (inactive)
C/C=C1/CC2C(=O)Nc3cc(O)c(OC)cc3C(=O)N2C1 (stereo unspecified) | -2.31% (inactive)
COc1cc(/C=C/C(=O)OC(C)(C)C(OC2OC(CO)C(O)C(O)C2O)C(=O)OCc2ccc(OC3OC(CO)C(O)C(O)C3O)cc2)ccc1O (stereo unspecified) | -2.54% [at 16.9 µM] (inactive)
Cc1c(C)c(NCC(=O)N(C)C2CCN(Cc3ccc(C(N)=O)cc3)CC2)c(C)c(C)c1N | -10.5% (inactive)
C[C@@H]1O[C@@H](O[C@H]2[C@@H]3C=CO[C@@H](O[C@@H]4O[C@H](CO)[C@@H](O)[C@H](O)[C@H]4O)[C@@H]3[C@@]3(CO)O[C@@H]23)[C@H](O)[C@H](OC(=O)/C=C/c2ccc(O)c(O)c2)[C@H]1O | -3.93% [at 16.9 µM] (inactive)
CC1=CC(=O)CC(C)(C)C1CO[C@@H]1O[C@H](CO)[C@@H](O)[C@H](O)[C@H]1O (stereo partly specified) | 9.28% (inactive)
COc1cc(/C=N\NC(=O)c2ccc3c(c2)OCO3)ccc1OCc1ccccc1 | -8.69% (inactive)
CC(=O)c1c(C)cccc1O[C@@H]1O[C@H](CO)[C@@H](O)[C@H](O)[C@H]1O | -8.67% (inactive)
COc1cc(C(=O)OCC2=CCC3C(C(=O)O)=COC(O[C@@H]4O[C@H](CO)[C@@H](O)[C@H](O)[C@H]4O)C23)ccc1O (stereo partly specified) | -1.17% [at 28 µM] (inactive)
COc1cc(/C=C/CO[C@@H]2O[C@H](CO)[C@@H](O)[C@H](O)[C@H]2O)cc(OC)c1O[C@@H]1O[C@H](CO)[C@@H](O)[C@H](O)[C@H]1O | -10.3% [at 28 µM] (inactive)
COc1c2cc(c(O[C@@H]3O[C@H](CO)[C@@H](O)[C@H](O)[C@H]3O)c1OC)CCCCC(O)CCc1ccc(O)c-2c1 (stereo partly specified) | 1.51% [at 28 µM] (inactive)
OC[C@H]1O[C@@H](Oc2cc(O)cc(-c3cc4ccc(O[C@@H]5O[C@H](CO)[C@@H](O)[C@H](O)[C@H]5O)cc4o3)c2)[C@H](O)[C@@H](O)[C@@H]1O | -3.62% [at 28 µM] (inactive)
CC(C)n1nc(C#Cc2ccccc2)c2c(N)ncnc21 | 4.64% (inactive)
CC1=C(CCC(C)O[C@@H]2O[C@H](CO)[C@@H](O)[C@H](O)[C@H]2O)C(C)(C)CC(O)C1 (stereo partly specified) | 3.44% (inactive)

SMILES | activity change, negative = inhibition
C[C@@H](OC(=O)/C=C/c1ccc(O)cc1)C1=C[C@]2(C=C[C@@H]3C(C(=O)O)=CO[C@@H](O[C@@H]4O[C@H](CO[C@@H]5O[C@H](CO)[C@@H](O)[C@H](O)[C@H]5O)[C@@H](O)[C@H](O)[C@H]4O)[C@@H]32)OC1=O | 12% [at 16.9 µM] (inactive)
CC1CCC2C(C(=O)O)=CC3(O)CC(C)(C)CC123 (stereo unspecified) | 0.864% (inactive)
C=CCC1=C[C@]2(OC)[C@H](C)[C@@H](c3ccc(OC)c(OC)c3)O[C@]2(OC)CC1=O | 2.76% (inactive)
CC1(C)CC[C@]2(C(=O)O[C@@H]3O[C@H](CO)[C@@H](O)[C@H](O)[C@H]3O)CC[C@]3(C)C(=CCC4[C@@]5(C)C[C@@H](O)[C@H](O)C(C)(C)C5[C@H](O)C[C@]43C)[C@@H]2[C@@H]1O (stereo partly specified) | 24.4% [at 16.9 µM] (inactive)
C/C=C/C1=CC2=C(CO1)C(=O)[C@](C)(O)[C@H](OC(=O)c1c(O)cc(OC)c(O)c1C)C2 | -21.8% [at 28 µM] (inactive)
C[C@@H]1O[C@@H](O[C@H]2[C@H](O[C@H]3CC[C@@]4(C)C(CC[C@]5(C)C4CC=C4[C@@H]6CC(C)(C)CC[C@]6(C(=O)O[C@@H]6OC[C@H](O)[C@H](O)[C@H]6O[C@@H]6O[C@@H](C)[C@H](O[C@@H]7O[C@H](CO)[C@@H](O)[C@H](O)[C@H]7O)[C@H](O)[C@H]6O)[C@H](O)C[C@]45C)C3(C)C)O[C@H](CO)[C@@H](O[C@@H]3OC[C@@H](O)[C@H](O)[C@H]3O)[C@@H]2O)[C@H](O)[C@H](O)[C@H]1O (stereo partly specified) | -18.4% [at 11.2 µM] (inactive)
Nc1nc2c(cnn2CCCc2ccc(O)cc2)c2nc(-c3ccco3)nn12 | -2.17% (inactive)
CC1(C)CCC[C@@]2(C)[C@H]1[C@H](O)C=C1COC(=O)[C@@]12O | -9.07% (inactive)
C/C=C1/[C@H](O[C@@H]2O[C@H](CO)[C@@H](O)[C@H](O)[C@H]2O)OC=C(C(=O)OC)[C@H]1CC(=O)OCCc1ccc(OC(=O)C[C@@H]2C(C(=O)OC)=CO[C@@H](O[C@@H]3O[C@H](CO)[C@@H](O)[C@H](O)[C@H]3O)/C2=C/C)cc1 | 6.76% [at 16.9 µM] (inactive)
CC/C=C\C(O)C(O)C1=C(C)C(=O)C2(O1)C(=O)NC(OC)(C(=O)c1ccccc1)C2O (stereo unspecified) | -16.1% [at 28 µM] (inactive)
C=C1CC[C@@H]2[C@](C)(CO[C@@H]3O[C@H](CO)[C@@H](O)[C@H](O)[C@H]3O)CCC[C@@]2(C)[C@@H]1CCC1=CCOC1=O | 12.5% [at 28 µM] (inactive)
O=C(/C=C/c1ccc(O)c(O)c1)O[C@H]1[C@@H]2C=CO[C@@H](O[C@@H]3O[C@H](CO)[C@@H](O)[C@H](O)[C@H]3O)[C@@H]2[C@@]2(CO)O[C@@H]12 | -8.72% [at 28 µM] (inactive)
CC(C)S(=O)(=O)N[C@H]1CCOC[C@@H]1c1ccc(-c2ccc(C#N)s2)cc1 | -9.77% (inactive)
COc1cc2c(cc1O)C1(OC)Cc3ccc4c(c3C1N(C)CC2)OCO4 (stereo unspecified) | -4.45% (inactive)
COc1ccc(C)c2sc(NC(=O)c3ccncc3)nc12 | -15.2% (inactive)
CC1(O)CCC2C(C(=O)O)=COC(OC3OC(CO)C(O)C(O)C3OC(=O)/C=C/c3ccc(O)cc3)C21 (stereo unspecified) | -11.2% [at 28 µM] (inactive)
OC[C@H]1O[C@@H](OCCc2ccccc2)[C@H](O[C@@H]2OC[C@](O)(CO)[C@H]2O)[C@@H](O)[C@@H]1O | 2.22% [at 28 µM] (inactive)
